The text below walks through data of article PMC9911399, “Two distinct binding modes provide the RNA-binding protein RbFox with extraordinary sequence specificity”.

Where a chain is given by its changes, count along the chain named. In all, about 16,000 sequences were measured (“ka relative to ugcaugu”: median about 0.096, highest 2% from about 0.35 on). The entries come from a sample that favours the highest values as a whole.

First the molecules themselves.
B1: AAGUUAU (DNA:RNA)
RNA: GGGAGACCGGAAUUCAGAUUGUCCAAGUUAUUUAAAUCCCGUCGUAGCCACCA
DNA 1: CAATCTGAATTCCGGTCTCCC
DNA 2: TGGTGGCTACGACGGGATT
B2: GUUUCAU (DNA:RNA)
RNA: B1 RNA with A25G, A26U, G27U, U29C
DNA 1: CAATCTGAATTCCGGTCTCCC
DNA 2: TGGTGGCTACGACGGGATT
B3: UAGCAGU (DNA:RNA)
RNA: B1 RNA with A25U, U28C, U29A, A30G
DNA 1: CAATCTGAATTCCGGTCTCCC
DNA 2: TGGTGGCTACGACGGGATT
B4: CGUACCU (DNA:RNA)
RNA: B1 RNA with A25C, A26G, G27U, U28A, U29C, A30C
DNA 1: CAATCTGAATTCCGGTCTCCC
DNA 2: TGGTGGCTACGACGGGATT
B5: AGCCAUG (DNA:RNA)
RNA: B1 RNA with A26G, G27C, U28C, U29A, A30U, U31G
DNA 1: CAATCTGAATTCCGGTCTCCC
DNA 2: TGGTGGCTACGACGGGATT
B6: AUGUUGG (DNA:RNA)
RNA: B1 RNA with A26U, A30G, U31G
DNA 1: CAATCTGAATTCCGGTCTCCC
DNA 2: TGGTGGCTACGACGGGATT
B7: AGCAUAU (DNA:RNA)
RNA: B1 RNA with A26G, G27C, U28A
DNA 1: CAATCTGAATTCCGGTCTCCC
DNA 2: TGGTGGCTACGACGGGATT
B8: UAGCAUC (DNA:RNA)
RNA: B1 RNA with A25U, U28C, U29A, A30U, U31C
DNA 1: CAATCTGAATTCCGGTCTCCC
DNA 2: TGGTGGCTACGACGGGATT
B9: ACCAUGG (DNA:RNA)
RNA: B1 RNA with A26C, G27C, U28A, A30G, U31G
DNA 1: CAATCTGAATTCCGGTCTCCC
DNA 2: TGGTGGCTACGACGGGATT
B10: UAGCAUG (DNA:RNA)
RNA: B1 RNA with A25U, U28C, U29A, A30U, U31G
DNA 1: CAATCTGAATTCCGGTCTCCC
DNA 2: TGGTGGCTACGACGGGATT
B11: AGCAUGG (DNA:RNA)
RNA: B1 RNA with A26G, G27C, U28A, A30G, U31G
DNA 1: CAATCTGAATTCCGGTCTCCC
DNA 2: TGGTGGCTACGACGGGATT
B12: AGCAUUG (DNA:RNA)
RNA: B1 RNA with A26G, G27C, U28A, A30U, U31G
DNA 1: CAATCTGAATTCCGGTCTCCC
DNA 2: TGGTGGCTACGACGGGATT
B13: AUGGUUG (DNA:RNA)
RNA: B1 RNA with A26U, U28G, A30U, U31G
DNA 1: CAATCTGAATTCCGGTCTCCC
DNA 2: TGGTGGCTACGACGGGATT
B14: AGCAUGU (DNA:RNA)
RNA: B1 RNA with A26G, G27C, U28A, A30G
DNA 1: CAATCTGAATTCCGGTCTCCC
DNA 2: TGGTGGCTACGACGGGATT
B15: AGAUGGU (DNA:RNA)
RNA: B1 RNA with A26G, G27A, U29G, A30G
DNA 1: CAATCTGAATTCCGGTCTCCC
DNA 2: TGGTGGCTACGACGGGATT
B16: UAGCAUA (DNA:RNA)
RNA: B1 RNA with A25U, U28C, U29A, A30U, U31A
DNA 1: CAATCTGAATTCCGGTCTCCC
DNA 2: TGGTGGCTACGACGGGATT
B17: AUUCCUA (DNA:RNA)
RNA: B1 RNA with A26U, G27U, U28C, U29C, A30U, U31A
DNA 1: CAATCTGAATTCCGGTCTCCC
DNA 2: TGGTGGCTACGACGGGATT
B18: ACGGGGG (DNA:RNA)
RNA: B1 RNA with A26C, U28G, U29G, A30G, U31G
DNA 1: CAATCTGAATTCCGGTCTCCC
DNA 2: TGGTGGCTACGACGGGATT
B19: UCCUCGU (DNA:RNA)
RNA: B1 RNA with A25U, A26C, G27C, U29C, A30G
DNA 1: CAATCTGAATTCCGGTCTCCC
DNA 2: TGGTGGCTACGACGGGATT
B20: GUACUCA (DNA:RNA)
RNA: B1 RNA with A25G, A26U, G27A, U28C, A30C, U31A
DNA 1: CAATCTGAATTCCGGTCTCCC
DNA 2: TGGTGGCTACGACGGGATT

In the assay the target is T1, RBFOX1 RRM RbFoxmut (Fox-RRM*) (Homo sapiens, UniProt Q9NWB1 109-208, R118D;E147R;N151S;E152T).
T1 sequence: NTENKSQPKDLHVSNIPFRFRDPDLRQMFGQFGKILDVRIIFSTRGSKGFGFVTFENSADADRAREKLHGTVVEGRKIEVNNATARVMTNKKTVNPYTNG
Nature of the assay: EMSA; HiTS-Eq, 1 nM pool, 10 min; buffer printed only for the single-RNA assays: 10 mM Tris pH 7.5, 150 mM NaCl, 3.4 mM EDTA, 0.001% NP-40, 30 C. The following applies: tags: His6 N-terminal (pET28a); label: 5' 32P. Put shortly:
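Purified RbFox RRM, wild type or mutant, was incubated for 10 min in 50 µL with 1 nM of a 5′-radiolabelled RNA pool carrying 7 randomized nucleotides, whose flanks were annealed to DNA oligonucleotides, over a series of increasing protein concentrations. Unbound RNA was resolved on 8% native PAGE, cut out, reverse-transcribed, barcoded by PCR and sequenced on an Illumina HiSeq 2500. Relative association constants were derived from changes in read counts for each RNA species versus the control reaction and normalised to the cognate motif.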
Consider B1, for which the binding signal is 0.118 KA relative to UGCAUGU.

Take B2: the binding signal was 0.132 KA relative to UGCAUGU.

For B3, the binding signal was 0.0735 KA relative to UGCAUGU.

With B4, the binding signal is 0.099 KA relative to UGCAUGU.

Consider B5, for which the binding signal is 0.163 KA relative to UGCAUGU.

Turning to B6, the binding signal is 0.123 KA relative to UGCAUGU.

Take B7: the binding signal is 0.133 KA relative to UGCAUGU.

Turning to B8, the binding signal is 0.266 KA relative to UGCAUGU.

For B9, the binding signal is 0.0839 KA relative to UGCAUGU.

Take B10: the binding signal is 0.819 KA relative to UGCAUGU.

For the molecule B11, the binding signal is 0.538 KA relative to UGCAUGU.

Take B12: the binding signal is 0.2 KA relative to UGCAUGU.

Take B13: the binding signal was 0.48 KA relative to UGCAUGU.

For the molecule B14, the binding signal was 0.713 KA relative to UGCAUGU.

As for B15, the binding signal is 0.117 KA relative to UGCAUGU.

B16: the binding signal was 0.0997 KA relative to UGCAUGU.

With B17, the binding signal is 0.098 KA relative to UGCAUGU.

For the molecule B18, the binding signal is 0.118 KA relative to UGCAUGU.

On to B19, for which the binding signal is 0.124 KA relative to UGCAUGU.

For B20, the binding signal is 0.095 KA relative to UGCAUGU.
